Screening data as filed in PubChem.
Pin1 inh: inhibitors of human Pin1. Potency, µM (highest dose often 115 µM), actives largely listed as inhibitors. 390,000 tested, 0.009% active. Q13526. AID 504891. Pin1 FP peptide displacement, HiFluor488, 10 min; active = well fitted inhibition curve with a large enough effect in the polarisation, with a control signal flat, not every such curve was filed as active; inconclusive = small, poorly fitted or top-dose-only effect, or effect the other way, or a change in a side signal; inactive = no such curve, though single readings can be large or run the other way; the % refers to the polarisation
Target sequence (Q13526 whole entry, looked up): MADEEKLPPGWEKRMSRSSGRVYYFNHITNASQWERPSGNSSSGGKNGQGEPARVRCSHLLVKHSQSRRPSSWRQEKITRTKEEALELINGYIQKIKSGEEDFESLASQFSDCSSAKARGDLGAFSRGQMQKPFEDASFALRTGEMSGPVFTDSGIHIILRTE
IL2 activator: activates IL-2 in a cell-based reporter assay | IL-2 activation reporter assay, cell-based qHTS; stimulated with anti-CD3/CD4/CD28 beads; in transgenic mouse T cells | activation, % (series mostly up to about 46 µM) | 360,000 tested, 0.065% active | AID 652025; in the data active = activation above about 50%; inconclusive = mostly about 30% to 49%
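Readout is EGFP and DsRed signal by fluorescent plate cytometry after 18 h at 37 degrees C. Transgenic mouse T cells (750/well) received compound for 60 min before bead stimulation (anti-CD3, anti-CD4, anti-CD28); memory T cells served as non-tolerant control.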
PKM2 act: activators of human pyruvate kinase M2 | P14618 | purified PKM2, Kinase-Glo ATP luminescence, activation; response scale: 0% is enzyme alone, no compound | Potency, µM (highest dose often 57.5 µM), hits mostly activators | 260,000 tested, 0.34% active; also: nearly all actives have a fitted effect of over 55% in size
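ATP formation by purified human PK-M2, quantified via coupled luciferase luminescence after 1 h at room temperature with 0.1 mM ADP and 0.5 mM PEP final.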
Integrin act MD: activates integrin-mediated alleviation for muscular dystrophy | 350,000 tested, 0.064% active | alpha7betagal myoblasts, beta-gal FDG fluorescence, 48 h | Potency, µM (series often up to 38.3 µM), hits mostly activators | AID 624291; also: nearly all actives have a fitted effect of over 60% in size
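Alpha7betagal+/- myoblasts (passage 13) were plated 16-24 hr, then exposed to compounds (1:260 dilution of DMSO stock) for 48 hours at 37C. After MPER lysis, β-galactosidase reporter activity was read as FDG fluorescence (ex 480/em 540) after 30 minutes.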
USP2a block: USP2a (human) protease inhibition; USP2 core, Ub-CHOP2 coupled fluorogenic reporter, 485/531; Potency, µM (titrated, usually from 38.3 µM), actives largely listed as inhibitors; 330,000 tested, 0.01% active; AID 463254
Target sequence (O75604 whole entry, looked up): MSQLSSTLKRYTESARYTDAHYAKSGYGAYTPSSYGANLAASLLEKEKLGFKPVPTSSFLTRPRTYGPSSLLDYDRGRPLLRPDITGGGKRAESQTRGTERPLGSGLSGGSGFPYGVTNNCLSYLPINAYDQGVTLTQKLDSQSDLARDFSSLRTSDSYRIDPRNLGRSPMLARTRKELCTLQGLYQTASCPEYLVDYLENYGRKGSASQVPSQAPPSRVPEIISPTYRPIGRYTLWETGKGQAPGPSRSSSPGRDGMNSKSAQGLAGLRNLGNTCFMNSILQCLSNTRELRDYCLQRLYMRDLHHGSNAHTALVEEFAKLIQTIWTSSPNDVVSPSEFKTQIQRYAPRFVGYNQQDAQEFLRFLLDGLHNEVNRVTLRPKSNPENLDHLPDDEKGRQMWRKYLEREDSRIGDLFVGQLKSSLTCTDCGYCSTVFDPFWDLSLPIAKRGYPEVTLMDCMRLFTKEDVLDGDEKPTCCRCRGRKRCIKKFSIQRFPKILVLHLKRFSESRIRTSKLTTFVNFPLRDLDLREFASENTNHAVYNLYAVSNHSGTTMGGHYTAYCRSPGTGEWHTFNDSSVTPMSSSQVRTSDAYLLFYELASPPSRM
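Cell-free coupled assay: 10nM USP2 core preincubated 30min RT with compound in Tris-HCl pH 8.0/CaCl2/CHAPS buffer, then 25nM Ub-CHOP2 and 25nM reporter substrate; fluorescence (Ex 485/Em 531) read after 60min RT, normalized to NEM inhibition, concentration-response curves fitted.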
ClpP mod: qHTS Assay for Activators of ClpP | purified B. subtilis ClpP, FRET peptide cleavage, 20 min | AID 651965, 2013 | Potency, µM (highest dose often 57.5 µM) | 340,000 tested, 1.9% active | ATP-dependent Clp protease proteolytic subunit (Bacillus subtilis (strain 168)), P80244; active = well fitted falling curve with a large enough effect; inconclusive = small, poorly fitted or top-dose-only effect; inactive = no such curve, though single readings can be large or run the other way; also: the source files actives as falling curves though it sought activators and does not explain the sign; nearly all actives have a fitted effect of over 65% in size
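FRET quenching reversal measured ClpP activation: 10 microg/mL B. subtilis ClpP at pH 8 with the FRET-FV decapeptide, read at 430 nm after 320 nm excitation. The 20-min minus 0-min signal was scaled between DMSO/no-enzyme wells and ADEP (5.8 microM final).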
ClpP inh valid: Bacillus subtilis ClpP inhibition, validated hit. shares compounds with ClpP mod. purified B. subtilis ClpP, FRET-FV substrate cleavage, 20 min. Potency, µM (titrated, usually from 57.5 µM), actives largely listed as inhibitors. 470 tested, 40% active; also: nearly all actives have a fitted effect of over 70% in size
A number is an active result; . = inactive; ? = inconclusive; / = no result shown; [ ] = remark or other dose. Rows were chosen to be rich in hits. Some 1.9% of all compounds tested hit in one or more screens of this group. Unless noted, calls follow the shape of the dose curve; as a rule, active = well fitted curve in the direction sought with a large enough effect; inconclusive = small, poorly fitted or top-dose-only effect, or another doubt; inactive = no such curve, though single readings can be large; an effect the other way counts as inactive or inconclusive.

SMILES | Pin1 inh | IL2 activator | PKM2 act | Integrin act MD | USP2a block | ClpP mod | ClpP inh valid
CCc1nc(Nc2ccncc2)c2oc3ccccc3c2n1 | . | . | . | . | . | 8.91µM | ?
Cc1cc(Oc2ccc(N)cn2)ccc1Cl | . | . | . | . | . | . | /
CCOc1ccc2nc(-c3ccccc3)[nH]c2c1 | . | . | . | . | . | 7.08µM | 6.85µM
O=C(Nc1ccc(O)c2c(=O)cc(-c3ccccc3Cl)oc12)c1cc(Cl)cc(Cl)c1 | . | / | / | / | / | / | /
COc1ccc(-c2ccc(OC)c(C3C4C=CCCC4(C)C(=O)N3Cc3ccccc3)c2)cc1 (stereo unspecified) | . | / | / | / | / | / | /
O=c1oc2ccc3ccccc3c2cc1-c1nc2ccccc2o1 | . | . | / | . | / | 2.51µM | .
CCCSCCCNC(=O)Cn1c(=O)c2cccn2c2ccccc21 | . | . | / | . | . | . | /
c1ccc(C2Nc3ccccc3-c3nc4ccccc4n32)nc1 (stereo unspecified) | . | . | . | . | . | 7.1µM | 19µM
O=[S+]([O-])(c1ccc2c(c1)OCCO2)N1CCN([S+](=O)([O-])c2ccc(F)cc2Cl)CC1 | . | / | / | / | / | / | /
O=c1[nH]c2cc3c(cc2cc1C(c1nnnn1Cc1ccccc1)N1CCCCCC1)OCCO3 (stereo unspecified) | . | . | . | . | . | . | /
Cc1ccc(C(=O)Nc2cccc(-c3nc4ccccc4o3)c2)c(Cl)c1 | ? | / | / | / | / | . | ?
Cc1ccn2c(Nc3ccc(C(C)C)cc3)c(-c3ccsc3)nc2c1 | . | / | / | / | / | 4µM | .
COc1ccc(-n2c(-c3cccc(OC)c3)nc(=S)c3c2CCCC3)cc1 | . | . | . | . | . | . | .
O=C(NCCSc1c(-c2ccccc2)[nH]c2ccccc12)c1cc2ccccc2oc1=O | . | . | . | . | . | . | .
CC(C)NC(=O)COC(=O)c1ccccc1OCC(=O)Nc1ccc(Br)cc1 | / | / | / | / | / | . | /
O=C(NCCc1ccccc1)c1ccc(Nc2nc3ccccc3n3nnnc23)cc1 | . | / | / | / | / | . | ?
O=C(Cc1ccc(F)cc1)Nc1cccc(-c2nc3cccnc3s2)c1 | . | / | / | / | / | 8.9µM | .
C[n+]1ccc(/C=C/c2cc[n+](C)c3ccccc23)c2ccccc21 | / | / | / | / | / | . | /
COc1ccccc1OCC(=O)Nc1cccc(-c2nnc(-c3ccco3)o2)c1 | ? | . | . | ? | . | / | /
c1ccc(-c2cn(-c3ccccc3)c3ncnc(N4CCCCC4)c23)cc1 | . | . | . | . | . | / | /
CCOc1ccc(N2CC(C(=O)Nc3ccc(S(=O)(=O)N4CCCCC4)cc3)CC2=O)cc1 (stereo unspecified) | . | . | / | . | . | 7.9µM | .
S=C(NCCCc1cnc[nH]1)NCCCN(Cc1ccc(Cl)cc1)c1ccc(Br)cc1 | . | / | / | / | / | . | /
Cc1nc(SCC(=O)Nc2c(C)n(C)n(-c3ccccc3)c2=O)nc(C)c1C | . | . | . | . | . | . | /
COc1cccc2c1cc1c(=O)n(CC(=O)N3CCN(c4ccccc4F)CC3)nc(C)n12 | . | / | / | / | / | 7.94µM | 3.06µM
CCCCCNC(=O)C(c1ccc(-c2ccccc2)cc1)n1c(=O)c(-c2cc3ccccc3[nH]2)nc2ccccc21 (stereo unspecified) | / | . | / | / | / | . | .
SMILES | Pin1 inh | IL2 activator | PKM2 act | Integrin act MD | USP2a block | ClpP mod | ClpP inh valid
CCOC(=O)C1CCCCN1C(=O)c1oc2c(Cl)cc(C)cc2c1C (stereo unspecified) | . | . | . | . | . | . | .
O=C(c1cc(S(=O)(=O)N2CCCC2)c[nH]1)N1CCN(c2cccc(Cl)c2)CC1 | . | / | / | / | / | . | /
CCOc1ccccc1CNC(=O)c1cc2c(=O)n(Cc3cccnc3)ccc2nc1C | . | / | / | / | / | 6.31µM | .
COc1ccccc1C(=O)Nc1cc(-c2cccc(Br)c2)nn1-c1ccccc1 | . | / | / | / | / | 3.98µM | 19.3µM
COc1ccc2[nH]c(-c3ccc(C)cc3)cc(=O)c2c1 | . | . | . | . | . | . | /
Fc1ccccc1N1CCN(c2nnc(C(F)(F)F)c3nnn(Cc4ccccc4)c23)CC1 | . | / | / | / | / | 7.94µM | 19.3µM
CCC(=O)NC(c1cccs1)c1cc(Br)c2cccnc2c1O (stereo unspecified) | / | / | / | / | . | / | /
C[N+](C)(C)c1ccc(/C=C2\C=Cc3ccccc32)cc1 | / | / | / | / | / | . | /
CCCC1CCC(c2ccc(C(N)=O)cc2)CC1 (stereo unspecified) | . | . | . | . | . | . | .
O=C(Nc1ccccc1)c1nc[nH]c1C(=O)NCc1ccccc1 | . | . | / | . | . | . | /
CCc1cc(N2CCOCC2)cc2c1[nH]c1ccccc12 | . | . | . | .[7.66 µM] | . | 10µM | 17µM
CCCCCn1c(=O)[nH]c2cc(C(=O)NCCN3CCC(C)CC3)ccc2c1=O | . | . | . | . | . | . | /
COc1cccc2c1cc1c(=O)n(CC(=O)NC3CC3)nc(C)n12 | . | / | / | / | / | ? | /
Cc1cc(C)n(-c2ccc(C(=O)OCc3ccccc3)cc2)n1 | . | . | . | . | . | / | /
CC#CCN1c2ccccc2[C@]23C[C@@H](C(=O)OC)N(S(=O)(=O)c4cccs4)C2=NC(C(=O)OC)=C(C(=O)OC)[C@H]13 | / | / | .[11.5 µM] | / | / | / | /
O=C(c1nc2nc(-c3cccs3)cc(C(F)(F)F)n2n1)N1CCN(Cc2ccccc2)CC1 | . | . | . | . | . | 2.5µM | 24µM
Cc1cccc(C)c1NC(=O)C(c1cccc2ccccc12)n1c(=O)c(-c2cc3ccccc3[nH]2)nc2ccccc21 (stereo unspecified) | / | . | / | / | / | . | .
Fc1ccc(-c2nn3c(C4COc5ccccc5O4)nnc3s2)cc1 (stereo unspecified) | . | . | . | . | . | . | /
CCOc1ccccc1CNC(=O)c1cnc2sc(N3CCCC3)nn2c1=O | . | / | / | / | / | 7.9µM | .
O=C(Nc1sc2c(c1C(=O)NC1CCCCC1)CCC2)c1ccco1 | . | . | . | . | / | . | ?
O=C(NCCc1ccccc1)c1ccc2nc3cc(Cl)ccc3c(=O)n2c1 | . | . | / | ? | . | . | /
